# From PubChem BioAssay AID488890 (Southern Research Specialized Biocontainment Screening …, 2010)
# Out of some 320,000 compounds screened, about 1,300 (0.41%) were called active. Another 3% or so got no clear call; they are omitted. The rule behind the calls is not given here. These entries were drawn from the full list. Measured potencies and affinities stand elsewhere.
# Assay: growth inhibition of non-replicating M. tuberculosis (AID 488890);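 note: plate controls were DMSO cells for no effect and high antibiotic wells for full effect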
# Conditions: Mycobacterium tuberculosis non-replicating, at 25 µM, stronger effect = higher value
row,SMILES,inhibition [%]
1,O=C1NCCN/C1=C\C(=O)c1cccc(Br)c1,-1.75
2,CC1=C(C(=O)OC(C)C)C(c2coc3ccccc3c2=O)C2=C(CCCC2=O)N1 (configuration not stated),21.4
3,CCOc1ccccc1OCC(=O)OCc1csc(CC(=O)Nc2ccccc2C)n1,37.2
4,COc1ccc(NC(=O)CSc2nc3ccsc3c(=O)n2CCCCCC(=O)O)cc1,-12.1
5,O=C(c1ccc2c(c1)OCO2)N1CCC2(CC1)Oc1ccc(F)cc1C(=O)C21CC(c2ccccc2)=NO1 (configuration not stated),42.7
6,COc1cc(C(C)=O)ccc1OCC(=O)NCC1(N2CCCCC2)CCCCC1,23.8
7,O=C(CCc1c[nH]c2ccccc12)N[C@@H](Cc1c[nH]c2ccc(O)cc12)C(=O)O,-12.9
8,O=S(=O)(NCC(c1cccnc1)N1CCN(c2ccccc2)CC1)c1cccs1 (configuration not stated),44.5
9,O=C1CC(N2CCN(c3ccccc3)CC2)C(=O)N1c1ccc(Cl)cc1 (configuration not stated),58.5
10,O=C(NCc1ccccn1)Nc1ccc(Br)cc1,-10.5
11,Fc1ccc(-c2ccc(CNCc3ccccn3)o2)cc1,74.8
12,CC(C)c1ccc(N(C)C(=O)Cc2c(C(=O)O)n(C)c3ccccc23)cc1,-2.94
13,N#CCc1c(C#N)c(N)nc(N2CCN(C=O)CC2)c1C#N,2.81
14,Cc1[nH]c(C)c(S(=O)(=O)Nc2ccccc2Cl)c1C(=O)N1CCCC1,-4.19
15,Cc1ccc(N(C)S(=O)(=O)c2cccc(C(=O)NNC(=O)c3ccncc3)c2)cc1,38.7
16,COc1ccc([C@@H]2CC(=O)c3c(O)cc(O[C@@H]4OC(CO[C@@H]5OC(C)[C@H](O)[C@@H](O)[C@H]5O)[C@@H](O)[C@H](O)[C@H]4O)cc3O2)cc1O (some centres not stated),2.5
17,CSC(=Nc1ccccc1)c1c(O)n(C)c(=O)n(C)c1=O,56.9
18,CN=C(SCc1ccccc1)c1c(O)n(C)c(=O)n(C)c1=O,11.6
19,CCOC(=O)C1C(=O)CC(=O)CC1CC(C)SCC (configuration not stated),-2.43
20,Cc1ccc(S(=O)(=O)N2CCN(C(=O)CCOc3cc(C)ccc3C)CC2)cc1,39.6
21,N#C/C(=C\Nc1ccc(F)c(Cl)c1)C(=O)C1CC1,-9.33
22,C[C@@H](C(=O)Nc1ccc(SC(F)F)cc1)N1C(=O)C2CCCCC2C1=O (some centres not stated),-9.99

row,SMILES,inhibition [%]
1,CCOC(=O)/C=C1\Nc2ccccc2SC1=O,19.5
2,Cc1ccc(CNC(=O)C2(C)Oc3ccccc3NC2=O)cc1 (configuration not stated),-3.05
3,COC(=O)C1CCN(S(=O)(=O)c2c(C)n(C)c(=O)n(C)c2=O)CC1,-0.96
4,CCNc1nc2ccccc2[nH]1,11.9
5,O=C(Nc1ccccc1Oc1cccnc1)C1CCCN(Cc2cccc(Cl)c2)C1 (configuration not stated),16.5
6,CC(C)(C)c1ccc(/C=C2/SC(N3CCCC3)=NC2=O)cc1,73.6
7,Cc1ccc(/C=C2\SC(N3CCCCC3)=NC2=O)cc1,77.7
8,O=C(NC1CC2CCCC(C1)N2Cc1ccccc1)C1CCCCC1 (configuration not stated),-4.43
9,CCCCCCSc1ccc(-c2nc3ccc(C)cn3c2NCc2ccccc2)cc1OC,8.88
10,O=C(COc1ccccc1)NCC(=O)N/N=C/c1ccccc1,12.4
11,COc1ccc(-c2csc(C3=C(O)CN(CCCN4CCCC4=O)C3=N)n2)cc1OC,2.8
12,Cc1ccc2oc(=O)c(/C=C(\O)c3cccs3)nc2c1,-10.4
13,O=c1oc2ccccc2nc1/C=C(\O)c1ccccc1,77.3
14,Cc1ccc2oc(=O)c(/C=C(\O)c3ccco3)nc2c1,-4.98
15,Cc1ccc2oc(=O)c(/C=C(\O)c3ccccc3)nc2c1,4.41
16,Cc1ccc(/C(O)=C/c2nc3cc(C)ccc3oc2=O)cc1,18.1
17,Cc1ccc2oc(=O)c(/C=C(\O)c3sc(C)nc3C)nc2c1,2.53
18,CC(C(=O)c1ccccc1)[n+]1cccc(C(N)=O)c1 (configuration not stated),-11.2
19,Cc1cc(=O)[nH]c(SCC(=O)Nc2ccc(S(=O)(=O)N3CCOCC3)cc2)n1,-13.9
20,CN(c1ccc(C(=O)NC2CCCC2)cc1)S(=O)(=O)c1ccccc1,9.33
21,CC(=O)Oc1ccc(OC(C)=O)c(S(=O)(=O)c2ccc(C)c(C)c2)c1,-1.53
22,CCOC(=O)N1CCN(S(=O)(=O)c2ccc(C)cc2)C1c1ccc(OC)cc1 (configuration not stated),16.9

row,SMILES,inhibition [%]
1,Brc1ccc2c(c1)C(c1ccc(N3CCOCC3)cc1)=NNC(c1cccs1)=N2,18.5
2,c1ccc(-n2c(-c3ccco3)nnc2-c2ccco2)cc1,-0.67
3,COC(=O)[C@@]1(Cc2ccc(OC)cc2)[C@H]2c3cc(C(=O)N(C)C)n(CCc4ccc(OC)c(Br)c4)c3C[C@H]2CN1C(=O)c1ccccc1,70.8
4,CCSc1ncc(/C=N/Nc2ccc(F)cc2)n1C,60.8
5,CCSc1ncc(/C=N/Nc2ccccc2)n1C,53.4
6,COc1cc(CC(NC(C)=O)C(=O)NC2CCN(c3c4c(nc5ncnn35)CCC4)CC2)cc(OC)c1 (configuration not stated),-7.76
7,O=C(N/N=C/c1cccc2ccccc12)c1cccnc1,77.8
8,Cc1nnsc1C(=O)N/N=C/c1ccccc1,-14.8
9,CCOc1ccc2ccccc2c1/C=N\NC(=O)c1ccc([N+](=O)[O-])cc1,8.86
10,Cc1ccc(C(=O)N/N=C/c2c(O)ccc3ccccc23)cn1,-8.14
11,COc1ccc(/C=N/NC(=O)c2snnc2C)c(OC)c1OC,4.13
12,O=C(N/N=C/c1ccccc1C(=O)O)c1ccncc1,47.8
13,O=C(N/N=C/c1ccccc1O)c1ccncc1,67.2
14,CCOc1ccc2ccccc2c1/C=N/NC(=O)c1ccc(C)nc1,6.31
15,Cc1ccc(NC(=O)[C@H](C)NC(=O)C2CCN(C(=O)[C@@H](NC(=O)OC(C)(C)C)C(C)C)CC2)cc1,-5.73
16,CC(C)[C@H](NC(=O)c1ccco1)C(=O)OCC(=O)NC12CC3CC(CC(C3)C1)C2,16.5
17,O=C(Nc1cccc(-n2cnnn2)c1)c1cnccc1Cl,-2.47
18,O=C(NCc1ccccc1)c1ccc(CN2CCC(Cc3ccccc3)CC2)cc1,63.1
19,CCCc1ccc2oc(C(=O)N3CCC(N4CCCC(O)C4)CC3)c(C)c2c1 (configuration not stated),9.91
20,O=C(NC1=NCCS1)c1cc(-c2ccccc2)nn1-c1ccccc1,12.3
21,COc1ccc(C(=O)N/N=C/c2cccnc2)cc1,-12.5
22,Cc1cccc2cc(/C=N/NC(=O)c3ccccc3O)c(Cl)nc12,-1.47

row,SMILES,inhibition [%]
1,COc1cccc(/C=N/NC(=O)COc2cccc3cccnc23)c1O,22.2
2,O=C(COc1cccc2cccnc12)N/N=C/c1ccccc1O,21.3
3,CCOc1ccc(C(=O)Nc2cccc3cccnc23)cc1,39
4,O=C(N/N=C/c1ccnc2ccccc12)c1ccccc1O,24.1
5,O=C(O)c1ccc(N/N=C/c2cccc3cccnc23)cc1,-19.9
6,CCOc1ccccc1C(=O)N/N=C/c1cccc2cccnc12,78.1
7,O=C(c1ccccc1)N1CCN(C(=S)NCc2ccco2)CC1,-12.8
8,Cc1cc(/C=N/O)c(C)n1-c1cccc(Cl)c1,5.04
9,Nc1c(C(=O)Nc2ccc3c(c2)OCCO3)nnn1Cc1cccc(Br)c1,1.42
10,CCOc1ccc(N=C2NC(=O)C(CC(=O)Nc3ccc(OC)cc3)S2)cc1 (configuration not stated),23
11,N#Cc1ccc(C23CC4(C2)[C@H](CN(Cc2ccc(-c5ccccc5)cc2)[C@@H]4c2ccccc2)C3c2ccccc2)cc1 (some centres not stated),34.9
12,CCN(CC)C(=O)CSc1nc(OC)cc(=O)[nH]1,-3.35
13,COC(=O)C1=C(C(=O)OC)[C@@H]2N(Cc3ccccc3)c3ccccc3[C@@]23C[C@@H](CO)N(C(=O)NC2CCCC2)C3=N1,39.9
14,Cc1ccc(S(=O)(=O)N2CCC(=O)N(CCOC(=O)NCc3ccccc3)CC2)cc1,16.1
15,O=C(O)c1ccc(N2CC3CC(C2)c2cccc(=O)n2C3)c(NC(=S)Nc2ccc(Br)cc2)c1 (configuration not stated),41.1
16,O=[N+]([O-])c1ccc(Nc2cccc(F)c2)nc1,16.5
17,CC1=NN(C(=O)c2cccnc2)C(O)(C(F)(F)F)C1 (configuration not stated),-26.1
18,O=C(c1ccco1)N1N=C(c2ccncc2)CC1(O)C(F)(F)F (configuration not stated),-9.67
19,CC1=NN(C(=O)c2nn(C)cc2Br)C(O)(C(F)(F)F)C1 (configuration not stated),8.53
20,COc1ccc(CC(=O)N2N=C(C)CC2(O)C(F)(F)F)cc1 (configuration not stated),72.4
21,COc1ccc(OCC(=O)N2N=C(C)CC2(O)C(F)(F)F)cc1 (configuration not stated),75.8
22,CC1=NN(C(=O)c2ccc(Cn3nc(C)cc3C)o2)C(O)(C(F)(F)F)C1 (configuration not stated),24.9

row,SMILES,inhibition [%]
1,CC1=NN(C(=O)CCc2ccccc2O)C(O)(C(F)(F)F)C1 (configuration not stated),74.8
2,CC1=NN(C(=O)CCc2ccc3c(c2)OCO3)C(O)(C(F)(F)F)C1 (configuration not stated),-15.8
3,COC(=O)c1ccccc1NC(=O)COC(=O)/C=C/c1cccs1,18.2
4,CC(C)c1ccc(C(O)Cc2nc3ccccc3n2C)cc1 (configuration not stated),41.1
5,OCCCc1nc2n(n1)C(c1cccs1)C=C(c1ccccc1)N2 (configuration not stated),0.31
6,CCOC(=O)c1cc([N+](=O)[O-])sc1N,5.99
7,CCn1c(C(=O)O)c(CC(=O)NC2CCCCCC2)c2ccccc21,24.3
8,O=C(CSc1ncccn1)NC1CCCc2ccccc21 (configuration not stated),-8.14
9,CC1=NN(C(=O)Cn2nc([N+](=O)[O-])cc2C)C(O)(C(F)(F)F)C1 (configuration not stated),32.3
10,CC1=NN(C(=O)c2cccc(Cn3nc(C)c([N+](=O)[O-])c3C)c2)C(O)(C(F)(F)F)C1 (configuration not stated),76.4
11,COc1ccc(CC(=O)N2N=C(C)CC2(O)C(F)(F)F)cc1OC (configuration not stated),45.4
12,CC1=NN(C(=O)c2ccc(Cn3ccc([N+](=O)[O-])n3)cc2)C(O)(C(F)(F)F)C1 (configuration not stated),75.5
13,CNC(=S)NNS(=O)(=O)c1ccc(OC)cc1OC,-11
14,COc1cccc(N2CCN(CC(=O)Nc3nnc(-c4ccccc4)s3)CC2)c1,29.2
15,O=C(CN1CCN(c2ccccc2)CC1)Nc1nccs1,5.49
16,C=CCn1c(=S)[nH]c2cc(C(=O)Nc3ccc(OC)c(OC)c3)ccc2c1=O,-8.59
17,COc1cccc2cc(C(=O)NCCc3c[nH]c4ccccc34)c(=O)oc12,61
18,O=C(NCCc1ccc(F)cc1)c1cc2ccccc2oc1=O,47.5
19,COC(=O)C1=CN(Cc2ccc(OC)cc2)C=C(C(=O)OC)C1c1cc(OC)c(OC)c(OC)c1,8.79
